# Assay outcomes deposited in PubChem BioAssay by National Center for Advancing Translational Sciences (NCATS).
# The list is not random: actives were taken first. Their share in the collection is about 9.8%.
# HTT cytoprotect: Huntington cell model cytoprotection by ATP luminescence; PC12 HTT-Q103 induced, cytoprotection, ATP luminescence, 40 h; Potency, µM (doses to about 56.4 µM), most hits filed as activators; hit rate 0.14% among 230,000; AID 1471; further: nearly all actives have a fitted effect of over 45% in size
#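 ATP quantification (ATPlite) reports survival of PC12 cells in which tebufenozide, 100 nM final, switches on Htt exon 1 with 103 glutamines linked to GFP; compounds are titrated.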
# CBFb-RUNX1 inh: CBF-beta/RUNX1 interaction disruption; 230,000 tested, under 10 active; AlphaScreen CBFb-His/RUNX1-biotin binding, biochemical; Q01196+Q13951; Potency, µM (series often up to 59.8 µM), most hits filed as inhibitors
#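 CBFb-His/RUNX1-biotin, 30 nM each, preincubated 20 min RT; compound 15 min RT; Ni + streptavidin beads 50 ng each, 90 min RT; AlphaScreen read.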
# HttQ103 aggreg: reduces HttQ103-GFP aggregates in PC12 cells; PC12 HttQ103-GFP aggregates, Acumen cytometry, 40 h; hit rate 1.1% among 220,000; Potency, µM (titrated, usually from 46.1 µM), usual class: inhibitors; AID 1688; further: nearly all actives have a fitted effect of over 60% in size
#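 Compounds (qHTS titration) were added to PC12 cells expressing an ecdysone-driven HTT exon 1 Q103–GFP fusion after induction with 100 nM tebufenozide. Aggregate formation was measured as GFP objects in cell lysates.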
# ALDH1A1 inh: blocks purified human ALDH1A1 activity; Purified ALDH1A1, NADH fluorescence, propionaldehyde substrate; Potency, µM (doses to about 75.3 µM), most hits filed as inhibitors; hit rate 7.3% among 220,000; active means well fitted inhibition curve with a large enough effect, not every such curve was filed as active; inconclusive means small, poorly fitted or top-dose-only effect, or another doubt; inactive means no such curve, though single readings can be large or run the other way
# Target sequence (P00352 whole entry, looked up): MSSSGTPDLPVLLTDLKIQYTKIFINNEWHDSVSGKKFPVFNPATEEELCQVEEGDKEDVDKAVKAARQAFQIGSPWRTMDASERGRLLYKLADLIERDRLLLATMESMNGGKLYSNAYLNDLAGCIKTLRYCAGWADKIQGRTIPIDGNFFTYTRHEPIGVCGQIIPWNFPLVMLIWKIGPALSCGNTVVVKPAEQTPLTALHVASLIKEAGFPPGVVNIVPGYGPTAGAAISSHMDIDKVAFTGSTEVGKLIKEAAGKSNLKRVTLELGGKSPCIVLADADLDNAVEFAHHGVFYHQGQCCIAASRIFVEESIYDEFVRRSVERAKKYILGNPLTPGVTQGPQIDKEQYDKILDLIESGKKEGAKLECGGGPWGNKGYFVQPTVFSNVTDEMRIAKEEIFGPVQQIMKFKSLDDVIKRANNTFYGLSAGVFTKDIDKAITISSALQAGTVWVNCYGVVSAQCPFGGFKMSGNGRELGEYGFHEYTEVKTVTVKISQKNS
# HPGD inh: blocks human HPGD enzyme activity | P15428 | purified HPGD, NADH fluorescence kinetic, PGE2 substrate | Potency, µM, hits mostly inhibitors | hit rate 4.3% among 150,000 | AID 894; active means well fitted inhibition curve with a large enough effect, not every such curve was filed as active; inconclusive means small, poorly fitted or top-dose-only effect, or another doubt; inactive means no such curve, though single readings can be large or run the other way
# Target sequence (P15428 whole entry, looked up): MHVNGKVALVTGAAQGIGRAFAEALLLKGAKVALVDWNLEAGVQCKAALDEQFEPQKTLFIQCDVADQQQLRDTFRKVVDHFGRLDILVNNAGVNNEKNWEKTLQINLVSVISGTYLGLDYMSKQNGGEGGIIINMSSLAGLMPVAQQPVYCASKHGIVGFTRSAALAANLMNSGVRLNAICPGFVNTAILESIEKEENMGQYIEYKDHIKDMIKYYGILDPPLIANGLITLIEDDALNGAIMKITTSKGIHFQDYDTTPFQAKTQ
#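 20 nM HPGD preincubated 15 min at room temperature with compound in 50 mM Tris-HCl pH 8, 0.01% Tween 20. Started with 1 mM NAD+ and 30 uM prostaglandin E2; NADH fluorescence (360/450 nm) read 5 times over 30-s intervals, last minus first.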
# JMJD2E inh: JMJD2E (human) inhibition; Potency, µM (series often up to 57.1 µM), hits mostly inhibitors; AID 2147; B2RXH2; JMJD2E catalytic domain, FDH-coupled NADH fluorescence (FDH is formaldehyde dehydrogenase); hit rate 1.6% among 230,000; active means well fitted inhibition curve with a large enough effect, not every such curve was filed as active; inconclusive means small, poorly fitted or top-dose-only effect, or another doubt; inactive means no such curve, though single readings can be large or run the other way; further: nearly all actives have a fitted effect of over 50% in size
# Numbers stand for hits; i = inactive; ? = inconclusive; nt = no result given; ! = a repeat was not active; [ ] = remark or other dose. Unless noted, the call rests on the fitted dose curve; in most records, active means well fitted curve in the direction sought with a large enough effect; inconclusive means small, poorly fitted or top-dose-only effect, or another doubt; inactive means no such curve, though single readings can be large; an effect the other way counts as inactive or inconclusive.
SMILES,HTT cytoprotect,CBFb-RUNX1 inh,HttQ103 aggreg,ALDH1A1 inh,HPGD inh,JMJD2E inh
CN1CC[C@]2(C)c3cc(O)ccc3N(C)[C@@H]12,i,i,nt,i,i,2.2µM
O=C1C2CCCN2C(c2ccncc2)N1c1ccc(Cl)c(Cl)c1 (configuration not stated),i,i,i,20µM,nt,?
CN(C)C1C(=O)C(C(N)=O)=C(O)[C@@]2(O)C(=O)C3=C(O)c4c(O)cccc4[C@](C)(O)C3C(O)C12 (some centres not stated),i,nt,nt,i,?,8.9µM
CC(C)(C)NCC1(CO)SC(N)=NC1=O (configuration not stated),i,i,22µM,i,i,i
CCN1C(=O)NC(=O)/C(=C/c2cc(C)n(-c3sc(C)c(C)c3C#N)c2C)C1=O,i[10 µM],i,i,0.199µM,8.91µM,i
CCCc1cc2c(n1CCO)C(C)C1CN(C(=O)c3ccccc3)C(C)(C(=O)OC)C21 (configuration not stated),i,i,nt,i,i,?
O=C1C2CCCN2C(c2cccnc2)N1c1ccc(Cl)c(Cl)c1 (configuration not stated),i,i,i,i,i,i
Cc1cc2c(s1)NC(=O)CN=C2c1cccs1,i[10 µM],i,i,?,25µM,i
Cc1ccccc1-n1c(O)c(C(c2ccncc2)c2c(O)n(-c3ccccc3C)c(=O)[nH]c2=O)c(=O)[nH]c1=O,i[10 µM],i,i[9.22 µM],nt,nt,18µM
CCCCOCCCn1c(N)c(C(=O)OCCOC)c2nc3ccccc3nc21,i,i,13µM,?,?,i
CC(=NCCCN1CCOCC1)c1c(O)n(-c2ccccc2C)c(=O)[nH]c1=O,i[10 µM],i,i,14µM,i,i
Cc1c(C=C2C(=O)N(C)C(=O)N(C)C2=O)c(=O)n(-c2ccccc2)n1C,i[0.074 µM],i,i,i,i,i
O=C(O)c1ccccc1Nc1cccc(C(F)(F)F)c1,i,?,i,i,28µM!,i
O=C(O)c1cc[c]([Hg][Cl])cc1,i[1.9 µM],i,nt,5.5µM,0.28µM,?
CN1C(=O)NC(=O)C2(Cc3ccccc3N3CCOCC32)C1=O (configuration not stated),i,i,i,i,i,i
C[C@@H]1CC[C@@H]2N(C1)C[C@H]1[C@@](O)([C@H](O)C[C@]3(O)[C@H]4CC[C@H]5[C@]6(O)O[C@]4(C[C@]13O)[C@@]5(C)CC[C@@H]6O)[C@@]2(C)O,i[10 µM],nt,nt,i[13.5 µM],i,nt
CCCCOC(=O)N(C)SN(C)C(=O)Oc1cccc2c1OC(C)(C)C2,nt,i,nt,nt,nt,nt
COc1ccc(N2C(=O)CS(=O)C(c3ccccc3)C2=O)cc1 (configuration not stated),i,i,i[9.22 µM],1.12µM,nt,i
O=C1NC(=O)N(Cc2ccco2)C(=O)/C1=C/c1ccc(-c2cccc([N+](=O)[O-])c2)o1,i[10 µM],nt,i,7.1µM,5µM,?
c1cc(OCC2CO2)cc(OCC2CO2)c1 (configuration not stated),i,i,nt,?,i,nt
NC(=O)c1ncn([C@@H]2O[C@H](CO)[C@@H](O)[C@H]2O)n1,i,i,i,25µM!,i,i
Cc1ccc(-n2c(O)c(C=NCCN(C)C)c(=O)[nH]c2=O)cc1,nt,i,i,i,i,i
O=[N+]([O-])c1cc(F)c(N2CCCCCC2)cc1N1CCNCC1,i,i,i,7.08µM,nt,i
CCCCn1c(N)c(C(=O)OCCOC)c2nc3ccccc3nc21,i[10 µM],i,i[9.22 µM],nt,nt,?
O=[N+]([O-])c1ccc(N2CCNCC2)cc1N1CCCCCC1,i,i,i,4.47µM,nt,i
SMILES,HTT cytoprotect,CBFb-RUNX1 inh,HttQ103 aggreg,ALDH1A1 inh,HPGD inh,JMJD2E inh
Cc1c(N=Nc2c(O)[nH]c(=S)[nH]c2=O)c(=O)n(-c2ccccc2)n1C,i[10 µM],i,i,22µM,28µM,i
Cc1cccc(C)c1O,i,i,nt,?,i,nt
O=C(O)C[C@H]1OCC=C2CN3CC[C@@]45C6=CC(=O)C(=O)C([N+](=O)[O-])=C6N[C@H]4[C@H]1[C@H]2C[C@@H]35,i[10 µM],nt,nt,i[13.5 µM],i,nt
O=C1NC(=O)C(=Cc2ccc(N3CCN(C(=O)c4ccccc4)CC3)c([N+](=O)[O-])c2)C(=O)N1,i,i,i,11µM,nt,22µM
C[C@@]12CC[C@H]3[C@@H](CC[C@@H]4C[C@H](O)CC[C@]43C)[C@H]1CC[C@H]2O,i[1.9 µM],nt,nt,nt,nt,nt
CN1CCN(c2ccc([N+](=O)[O-])c(N3CCCCC3)c2)CC1,?,i,i[9.22 µM],?,nt,i
CCOC(=O)c1c(/N=C/C2C(=O)NC(=O)NC2=O)sc2c1CCC2,i,i,i,i,nt,i
CCCCC/C=C\C/C=C\C/C=C\C/C=C\CCCC(=O)NCCCl,i,i,nt,?,?,nt
CN(C)C1CSSSC1,nt,i,nt,nt,nt,nt
NC(=O)c1cc([N+](=O)[O-])cc([N+](=O)[O-])c1,i,i,i,i,i,i
O=C1NC(=O)N(Cc2ccc(F)cc2)C(=O)/C1=C\c1ccc(N2CCCC2)cc1,i[10 µM],i,i[9.22 µM],0.251µM,nt,i
C[C@H](c1ccccc1)N1CCN([C@@H](C)c2ccccc2)CC1,i[10 µM],nt,nt,i[13.5 µM],i,nt
Oc1ccc2c3c1O[C@@H]1c4[nH]c5c(c4C[C@@]4(O)[C@@H](C2)N(CC2CC2)CC[C@]314)C[C@]1(O)[C@@H]2Cc3ccc(O)c4c3[C@@]1(CCN2CC1CC1)[C@H]5O4,i[1.9 µM],nt,nt,nt,nt,nt
Cc1c(C(=O)NCCC2=CCCCC2)oc2ccc(S(=O)(=O)N3CCC4(CC3)OCCO4)cc12,i[10 µM],i,?,22.4µM,i,i
O=c1[nH]c(=O)n(Cl)c(=O)n1Cl,14µM,nt,i,nt,nt,nt
C/C=C\c1ccc(OC)cc1,?,i,i,i,i,nt
O=C(Oc1ccccc1)N(c1ccccc1)c1ccccc1,i[10 µM],?,i[9.22 µM],i,nt,i
Cc1c(C(=O)c2cccc3ccccc23)c2cccc3c2n1[C@H](CN1CCOCC1)CO3,i,?,nt,11.2µM!,i,i
COC(=O)CCC(=O)Nc1sc(Cc2ccccc2)c(C)c1C(N)=O,i[10 µM],i,i[9.22 µM],2µM,nt,?
O=C(OCC(=O)c1ccc([N+](=O)[O-])cc1)/C(=C\c1ccc(Cl)cc1)NC(=O)c1ccccc1,i,i,i,13µM,i,i
CCn1nc(-c2cccs2)nc2c(=O)n(C)c(=O)nc1-2,i[10 µM],?,17.8µM,?,i,?
CCOC(=O)c1c(-n2c(C)cc(C=C3C(=O)NC(=S)NC3=O)c2C)sc2c1CCCC2,i[10 µM],i,?,7.94µM,3.55µM,?
COc1cccc(-n2c(CN3CCN(C)CC3)nc3ccc([N+](=O)[O-])cc3c2=O)c1,i[10 µM],i,i,i,28.2µM,i
COc1cc2c3cc1Oc1c(O)c(OC)cc4c1[C@@H](Cc1ccc(cc1)Oc1cc(ccc1O)C[C@H]3N(C)CC2)N(C)CC4,i[10 µM],nt,nt,i[13.5 µM],i,nt
C[C@@]12CC[C@H]3[C@@H](CCC4=C(O)C(=O)CC[C@]43C)[C@H]1CCC2=O,i[1.9 µM],nt,nt,nt,nt,nt
